Several values for one entry are separate records, joined by “and”; a condition that tells them apart may be missing. Identical values can stand only once. Activity calls are given as the source filed them. Cut-off read from the data, not from the text of the source, unless noted: active = inhibition above about 28%; inactive = the rest.
Legend:
[1] = target: Nuclear receptor coactivator 3 (Homo sapiens) (UniProt Q9Y6Q9); assay: NCOA3 GAL4-fusion reporter inhibition – cell-based, luminescence, quadruplicate, confirmation (AID 588792;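 active = mean inhibition over 43.08%, the solvent-only control mean plus 3 SD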;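 note: 0% = DMSO treated cells and 100% = gossypol at 36 µM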); details: HEK293 GAL4-SRC3 luciferase reporter, at 3.6 µM, active compounds read high
[2] = tested on: transactivating tegument protein VP16 (Human herpesvirus 1), Gal4-VP16 luciferase reporter; assay: repression of VP16-driven luciferase reporter – cell-based, luminescence, high throughput, counter-screen for SRC3 inhibitor project (AID 588794; in the data active = inhibition above about 30%); details: mammalian cells, at 3.6 µM, active compounds read high
[3] = target: Nuclear receptor coactivator 1 (Homo sapiens) (UniProt Q15788); assay: NCOA1 GAL4-fusion reporter inhibition – cell-based, luminescence, quadruplicate, confirmation (AID 588820;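 active = mean inhibition above 46.68%, the untreated control wells mean plus 3 SD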;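 note: 0% = DMSO wells and 100% = gossypol 36 µM treated wells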); details: HEK293 GAL4-SRC1 luciferase reporter, at 3.6 µM, active compounds read high
[4] = repression of VP16-driven luciferase reporter – cell-based, luminescence, high throughput, counter-screen for SRC1 inhibitor project (AID 588824; in the data active = inhibition above about 25%); details: cell-based VP16 transactivation luciferase luminescence; at 3.6 µM; active compounds read high
[5] = StAR promoter reporter inhibitors, counter-screen for LRH-1 inverse agonist project, cell-based, luminescence, high throughput (AID 651611); details: StAR promoter luciferase reporter counterscreen, at 3.6 µM, active compounds read high
[6] = target: Nuclear receptor subfamily 5 group A member 2 (Homo sapiens) (UniProt O00482); assay: NR5A2 activity suppression in reporter cells – cell-based, luminescence, confirmation (AID 651613; in the data active = inhibition above about 42%;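 note: HEK293T cells co-transfected with LRH-1 and StAR promoter luciferase reporter; 0% = vehicle wells and 100% = parental cells lacking receptor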); details: cell-based LRH-1 luciferase reporter, inverse agonism; at 3.6 µM; active compounds read high
[7] = target: Steroidogenic factor 1 (Homo sapiens) (UniProt Q13285); assay: inverse agonism at SF1 nuclear receptor – cell-based, luminescence, high throughput, counter-screen for LRH-1 inverse agonist project (AID 651614; in the data active = inhibition above about 44%;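 note: cells cotransfected with StAR promoter reporter and SF1 expression vector; 0% = vehicle on cells with receptor and 100% = vehicle on cells lacking receptor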); details: cell-based SF1 luciferase reporter, at 3.6 µM, active compounds read high
[8] = compounds suppressing VP16-driven luciferase signal – cell-based, luminescence, high throughput, counter-screen for LRH-1 inverse agonist project (AID 651615; in the data active = inhibition above about 33%); details: Gal4-VP16 luciferase reporter cells, at 3.6 µM, active compounds read high

Chain of Nuclear receptor coactivator 1 (Homo sapiens) (Q15788 whole entry, looked up, the tested form may be a part): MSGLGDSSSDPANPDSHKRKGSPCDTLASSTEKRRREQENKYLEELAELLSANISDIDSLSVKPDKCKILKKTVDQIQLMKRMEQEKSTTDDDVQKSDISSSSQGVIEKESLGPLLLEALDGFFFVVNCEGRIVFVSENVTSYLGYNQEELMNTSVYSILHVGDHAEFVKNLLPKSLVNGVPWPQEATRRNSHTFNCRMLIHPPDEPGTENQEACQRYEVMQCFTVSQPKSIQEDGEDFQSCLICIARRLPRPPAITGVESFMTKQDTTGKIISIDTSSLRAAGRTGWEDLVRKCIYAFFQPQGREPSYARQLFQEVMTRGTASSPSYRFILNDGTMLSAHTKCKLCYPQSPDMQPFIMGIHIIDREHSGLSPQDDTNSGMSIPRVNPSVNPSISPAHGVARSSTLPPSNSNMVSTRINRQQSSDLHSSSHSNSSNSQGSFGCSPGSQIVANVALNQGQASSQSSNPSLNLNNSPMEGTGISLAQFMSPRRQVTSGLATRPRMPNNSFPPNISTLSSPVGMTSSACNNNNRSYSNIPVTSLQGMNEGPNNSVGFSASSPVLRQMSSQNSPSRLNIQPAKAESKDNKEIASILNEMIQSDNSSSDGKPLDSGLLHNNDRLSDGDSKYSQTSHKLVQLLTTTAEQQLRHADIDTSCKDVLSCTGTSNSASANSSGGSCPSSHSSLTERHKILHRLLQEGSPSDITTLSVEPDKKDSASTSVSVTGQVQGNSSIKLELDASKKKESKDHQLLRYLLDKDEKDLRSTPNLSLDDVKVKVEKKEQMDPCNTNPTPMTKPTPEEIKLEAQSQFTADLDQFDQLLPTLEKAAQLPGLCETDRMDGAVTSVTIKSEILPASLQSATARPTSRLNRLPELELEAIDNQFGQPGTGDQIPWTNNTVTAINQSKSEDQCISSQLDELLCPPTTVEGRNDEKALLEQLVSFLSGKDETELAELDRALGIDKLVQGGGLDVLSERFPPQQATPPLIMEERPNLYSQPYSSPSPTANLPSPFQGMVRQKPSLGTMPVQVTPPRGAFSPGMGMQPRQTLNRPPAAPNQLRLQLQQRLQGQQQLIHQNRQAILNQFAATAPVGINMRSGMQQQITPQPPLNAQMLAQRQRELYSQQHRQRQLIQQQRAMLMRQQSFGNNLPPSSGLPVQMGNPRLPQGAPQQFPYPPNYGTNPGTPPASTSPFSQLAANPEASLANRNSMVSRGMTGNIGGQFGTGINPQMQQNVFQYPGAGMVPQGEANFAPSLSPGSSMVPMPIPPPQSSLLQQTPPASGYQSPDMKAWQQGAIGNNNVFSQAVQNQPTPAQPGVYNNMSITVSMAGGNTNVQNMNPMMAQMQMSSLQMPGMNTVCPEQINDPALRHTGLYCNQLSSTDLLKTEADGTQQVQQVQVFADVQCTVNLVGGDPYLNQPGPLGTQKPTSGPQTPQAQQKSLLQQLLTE
Chain of Nuclear receptor subfamily 5 group A member 2 (Homo sapiens) (O00482 whole entry, looked up): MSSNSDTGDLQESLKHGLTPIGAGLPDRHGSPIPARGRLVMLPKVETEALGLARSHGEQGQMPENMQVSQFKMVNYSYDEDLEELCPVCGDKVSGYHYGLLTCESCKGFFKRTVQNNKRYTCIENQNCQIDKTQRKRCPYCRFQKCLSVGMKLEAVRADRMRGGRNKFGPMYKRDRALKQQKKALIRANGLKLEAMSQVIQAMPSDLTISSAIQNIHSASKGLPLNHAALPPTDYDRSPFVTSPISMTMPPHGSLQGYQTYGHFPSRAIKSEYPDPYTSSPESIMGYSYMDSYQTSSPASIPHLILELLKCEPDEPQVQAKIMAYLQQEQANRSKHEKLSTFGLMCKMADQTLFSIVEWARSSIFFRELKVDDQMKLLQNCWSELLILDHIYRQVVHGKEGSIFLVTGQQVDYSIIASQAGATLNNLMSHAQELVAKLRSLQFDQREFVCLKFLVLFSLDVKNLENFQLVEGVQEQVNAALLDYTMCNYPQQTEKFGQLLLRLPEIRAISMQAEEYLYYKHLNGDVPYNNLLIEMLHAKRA
Chain of Nuclear receptor coactivator 3 (Homo sapiens) (Q9Y6Q9 whole entry, looked up, the tested form may be a part): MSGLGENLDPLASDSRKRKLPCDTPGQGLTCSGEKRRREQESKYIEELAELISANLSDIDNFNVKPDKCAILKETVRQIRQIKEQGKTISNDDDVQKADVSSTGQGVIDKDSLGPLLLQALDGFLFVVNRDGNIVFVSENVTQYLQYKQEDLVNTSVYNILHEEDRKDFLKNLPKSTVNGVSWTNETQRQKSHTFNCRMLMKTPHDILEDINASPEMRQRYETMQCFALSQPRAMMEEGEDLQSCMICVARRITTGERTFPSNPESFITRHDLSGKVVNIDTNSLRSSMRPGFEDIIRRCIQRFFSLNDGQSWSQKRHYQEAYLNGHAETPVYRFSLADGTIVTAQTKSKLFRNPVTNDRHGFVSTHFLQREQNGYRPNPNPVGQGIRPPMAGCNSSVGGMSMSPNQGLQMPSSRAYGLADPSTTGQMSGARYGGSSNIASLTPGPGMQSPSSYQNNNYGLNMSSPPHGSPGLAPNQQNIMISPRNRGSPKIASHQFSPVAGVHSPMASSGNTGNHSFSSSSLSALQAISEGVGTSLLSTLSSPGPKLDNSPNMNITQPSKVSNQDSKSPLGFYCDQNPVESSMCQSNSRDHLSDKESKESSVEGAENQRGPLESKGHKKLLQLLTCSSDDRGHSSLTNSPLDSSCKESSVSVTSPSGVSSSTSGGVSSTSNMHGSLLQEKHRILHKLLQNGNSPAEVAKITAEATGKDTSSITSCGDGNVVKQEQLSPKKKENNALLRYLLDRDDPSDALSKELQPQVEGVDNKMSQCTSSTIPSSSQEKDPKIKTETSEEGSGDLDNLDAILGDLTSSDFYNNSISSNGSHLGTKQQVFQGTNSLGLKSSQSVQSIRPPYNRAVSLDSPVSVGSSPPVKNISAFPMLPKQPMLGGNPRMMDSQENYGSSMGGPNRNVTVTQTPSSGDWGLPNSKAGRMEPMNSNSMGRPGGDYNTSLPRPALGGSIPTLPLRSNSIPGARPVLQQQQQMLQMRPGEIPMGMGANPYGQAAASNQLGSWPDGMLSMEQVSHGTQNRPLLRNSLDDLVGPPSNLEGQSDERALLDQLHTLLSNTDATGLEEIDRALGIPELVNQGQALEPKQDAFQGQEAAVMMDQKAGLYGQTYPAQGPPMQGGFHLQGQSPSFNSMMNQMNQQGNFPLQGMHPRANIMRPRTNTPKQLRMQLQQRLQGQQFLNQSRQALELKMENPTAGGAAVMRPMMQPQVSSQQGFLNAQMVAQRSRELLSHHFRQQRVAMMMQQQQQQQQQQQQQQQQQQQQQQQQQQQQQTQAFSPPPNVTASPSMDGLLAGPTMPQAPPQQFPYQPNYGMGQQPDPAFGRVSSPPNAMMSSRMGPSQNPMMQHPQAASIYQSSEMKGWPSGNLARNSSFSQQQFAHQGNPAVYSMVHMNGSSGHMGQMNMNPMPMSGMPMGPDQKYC
Chain of Steroidogenic factor 1 (Homo sapiens) (Q13285 whole entry, looked up, the tested form may be a part): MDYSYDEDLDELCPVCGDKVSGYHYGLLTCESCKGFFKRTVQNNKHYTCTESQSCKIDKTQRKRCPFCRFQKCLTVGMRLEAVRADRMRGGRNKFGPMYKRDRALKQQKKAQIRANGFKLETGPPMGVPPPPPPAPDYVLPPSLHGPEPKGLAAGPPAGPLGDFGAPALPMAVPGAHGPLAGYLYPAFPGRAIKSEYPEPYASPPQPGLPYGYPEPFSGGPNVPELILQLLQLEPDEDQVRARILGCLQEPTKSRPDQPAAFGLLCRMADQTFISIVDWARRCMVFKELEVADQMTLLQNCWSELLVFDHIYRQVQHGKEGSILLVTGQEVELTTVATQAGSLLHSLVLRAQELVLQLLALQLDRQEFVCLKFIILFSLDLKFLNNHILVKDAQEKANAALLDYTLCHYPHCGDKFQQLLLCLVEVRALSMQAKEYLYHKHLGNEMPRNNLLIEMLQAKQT

Compound: Cc1ccc(-c2cn(-c3ccccc3)c3[n+]2CCCS3)cc1
- inhibition [1]: 1.67% (inactive)
- inhibition [2]: 27.5% (inactive)
- inhibition [3]: 9.91% (inactive)
- inhibition [4]: 19.5% (inactive)
- inhibition [5]: 24.4% (inactive) and 12.1% (inactive)
- inhibition [6]: 80.1% (active) and 61.7% (active)
- inhibition [7]: 61.2% (active) and 59.6% (active)
- inhibition [8]: 64.2% (active) and 56.1% (active)

Compound: COc1ccccc1C(=O)Nc1nc2ccccc2s1
- inhibition [1]: 85.4% (active)
- inhibition [2]: 79.6% (active)
- inhibition [3]: 56.6% (active)
- inhibition [4]: 71% (active)
- inhibition [5]: 85.9% (active)
- inhibition [6]: 86.4% (active)
- inhibition [7]: 88% (active)
- inhibition [8]: 75.6% (active)

Compound: Cc1ccc2nc(NC(=O)CSCC(=O)OCC(=O)c3ccccc3)sc2c1
- inhibition [1]: 46.5% (active)
- inhibition [2]: 39% (active)
- inhibition [3]: 7.46% (inactive)
- inhibition [4]: 30.5% (active)
- inhibition [5]: 19.2% (inactive)
- inhibition [6]: 52.4% (active)
- inhibition [7]: 39.6% (inactive)
- inhibition [8]: 32.6% (active)

Compound: Cc1onc(-c2ccccc2)c1C(=O)NC(=S)NNC(=O)c1ccc(O)cc1O
- inhibition [1]: 55.7% (active)
- inhibition [2]: 75.7% (active)
- inhibition [3]: 69.8% (active)
- inhibition [4]: 80.5% (active)
- inhibition [5]: 62.8% (active)
- inhibition [6]: 95.8% (active)
- inhibition [7]: 85.6% (active)
- inhibition [8]: 83.5% (active)

Compound: N=c1c2c(-c3ccccc3)c(-c3ccccc3)n(Cc3ccco3)c2ncn1CCO
- inhibition [1]: 23.5% (inactive)
- inhibition [2]: 54.5% (active)
- inhibition [3]: 41% (inactive)
- inhibition [4]: 56.2% (active)
- inhibition [5]: 54.3% (active)
- inhibition [6]: 64.8% (active)
- inhibition [7]: 64% (active)
- inhibition [8]: 74.8% (active)

Compound: C(=NNc1ccc2ccccc2n1)c1ccccn1
- inhibition [1]: 60.6% (active)
- inhibition [2]: -12% (inactive)
- inhibition [3]: -75.3% (inactive)
- inhibition [4]: -33.3% (inactive)
- inhibition [5]: 65.4% (active)
- inhibition [6]: 51% (active)
- inhibition [7]: 59.2% (active)
- inhibition [8]: -44.1% (inactive)

Compound: Cc1ccc2[nH]c3c(c2c1)CCCC3NC(=O)CCl (centres undefined)
- inhibition [1]: 87.4% (active)
- inhibition [2]: 84.2% (active)
- inhibition [3]: 44.3% (inactive)
- inhibition [4]: 82.4% (active)
- inhibition [5]: 92% (active)
- inhibition [6]: 106% (active)
- inhibition [7]: 96.3% (active)
- inhibition [8]: 92.3% (active)

Compound: COC1C=CC=C(C)C(=O)NC2=CC(=O)C(N)=C(CC(C)CC(OC)C(O)C(C)C=C(C)C1OC(N)=O)C2=O (centres undefined)
- inhibition [1]: 78.9% (active)
- inhibition [2]: 81.6% (active)
- inhibition [3]: 18.4% (inactive)
- inhibition [4]: 82.3% (active)
- inhibition [5]: 73.2% (active)
- inhibition [6]: 93.7% (active)
- inhibition [7]: 85.5% (active)
- inhibition [8]: 85.7% (active)

Compound: N=c1c2c(n(Cc3cccc(Cl)c3)c3c1CCC3)CCCC2
- inhibition [1]: 42.1% (inactive)
- inhibition [2]: 65.2% (active)
- inhibition [3]: 40.5% (inactive)
- inhibition [4]: 73.9% (active)
- inhibition [5]: 53.3% (active)
- inhibition [6]: 108% (active)
- inhibition [7]: 83.8% (active)
- inhibition [8]: 85.4% (active)

Compound: COC(C(=O)C(O)C(C)O)C1Cc2cc3cc(OC4CC(OC5CC(O)C(O)C(C)O5)C(O)C(C)O4)c(C)c(O)c3c(O)c2C(=O)C1OC1CC(OC2CC(OC3CC(O)C(OC)C(C)O3)C(O)C(C)O2)C(O)C(C)O1 (centres undefined)
- inhibition [1]: 93.6% (active)
- inhibition [2]: 93.9% (active)
- inhibition [3]: 78% (active)
- inhibition [4]: 92.2% (active)
- inhibition [5]: 93.6% (active)
- inhibition [6]: 109% (active)
- inhibition [7]: 97.2% (active)
- inhibition [8]: 99.4% (active)

Compound: O=C(O)CSCC(=O)Nc1ccc(C2CCCCC2)cc1
- inhibition [1]: 72% (active)
- inhibition [2]: 62.4% (active)
- inhibition [3]: 64.2% (active)
- inhibition [4]: 63.7% (active)
- inhibition [5]: 71.4% (active)
- inhibition [6]: 78.8% (active)
- inhibition [7]: 64.5% (active)
- inhibition [8]: 63.6% (active)

Compound: NC(=Nc1nc(-c2ccccn2)cc2ccccc12)c1ccccn1
- inhibition [1]: 79% (active)
- inhibition [2]: 47.7% (active)
- inhibition [3]: 65.6% (active)
- inhibition [4]: 28.4% (active)
- inhibition [5]: 91.8% (active)
- inhibition [6]: 107% (active)
- inhibition [7]: 88.8% (active)
- inhibition [8]: 59.3% (active)

Compound: Cc1c(P(=S)(c2ccccc2)c2ccccc2)[n+]2ccccc2n1C/C=C/c1ccccc1
- inhibition [1]: 20.6% (inactive)
- inhibition [2]: 36.9% (active)
- inhibition [3]: 26% (inactive)
- inhibition [4]: 54.4% (active)
- inhibition [5]: 44.7% (active)
- inhibition [6]: 90.6% (active)
- inhibition [7]: 51.4% (active)
- inhibition [8]: 60.5% (active)

Compound: N=c1c2c(n(Cc3ccc(F)cc3)c3c1CCC3)CCC2
- inhibition [1]: 25.9% (inactive)
- inhibition [2]: 42.9% (active)
- inhibition [3]: 17.8% (inactive)
- inhibition [4]: 43.6% (active)
- inhibition [5]: 41.6% (active)
- inhibition [6]: 80.3% (active)
- inhibition [7]: 69% (active)
- inhibition [8]: 69.2% (active)

Compound: O=[N+]([O-])c1ccc(Sc2cccc[n+]2[O-])c2nonc12
- inhibition [1]: 98.7% (active)
- inhibition [2]: 95.4% (active)
- inhibition [3]: 91.7% (active)
- inhibition [4]: 93.3% (active)
- inhibition [5]: 98.1% (active)
- inhibition [6]: 111% (active)
- inhibition [7]: 99.2% (active)
- inhibition [8]: 98.9% (active)

Compound: CC[n+]1c(/C=C/N(C)c2ccccc2)oc2ccccc21
- inhibition [1]: 34.7% (inactive)
- inhibition [2]: 55.8% (active)
- inhibition [3]: 16.9% (inactive)
- inhibition [4]: 55.2% (active)
- inhibition [5]: 31.9% (active)
- inhibition [6]: 82% (active)
- inhibition [7]: 69% (active)
- inhibition [8]: 73.2% (active)

Compound: Cc1cc(/C=C2\Sc3ccccc3N2C)cc(C)[n+]1CC1CCCO1 (centres undefined)
- inhibition [1]: 37.1% (inactive)
- inhibition [2]: 77.1% (active)
- inhibition [3]: 34% (inactive)
- inhibition [4]: 75.3% (active)
- inhibition [5]: 77.8% (active)
- inhibition [6]: 99.3% (active)
- inhibition [7]: 90.5% (active)
- inhibition [8]: 89% (active)

Compound: CN(Cc1cnc2nc(N)nc(N)c2n1)c1ccc(C(=O)N[C@@H](CCC(=O)O)C(=O)O)cc1
- inhibition [1]: 66.7% (active)
- inhibition [2]: 12.6% (inactive)
- inhibition [3]: 35% (inactive)
- inhibition [4]: 8.93% (inactive)
- inhibition [5]: 76.9% (active)
- inhibition [6]: 54.9% (active)
- inhibition [7]: 55.4% (active)
- inhibition [8]: 22.7% (inactive)

— PubChem BioAssay
